TDP1 cell CPT: qHTS for Inhibitors of human tyrosyl-DNA phosphodiesterase 1 (TDP1): qHTS in cells in presence of CPT; 420,000 tested, 12% active; chicken DT40 Tdp1-/-;hTDP1 cells + 20 nM CPT, ATP luminescence, 48 h; Potency, µM (top dose mostly 46.2 µM), inactives show at the top dose activity change, negative = growth inhibition, most hits filed as inhibitors; also: % is scaled to controls: 0 for no effect and ±100 for the full control effect; nearly all actives have a fitted effect of over 55% in size
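Chicken DT40 Tdp1-/- cells complemented with human TDP1, 400 cells/well, exposed to compounds plus 20 nM camptothecin for at least 48 h at 37 C; viability read as ATP content by CellTiter-Glo luminescence.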
DT40 TDP1 no CPT: qHTS for Inhibitors of human tyrosyl-DNA phosphodiesterase 1 (TDP1): qHTS in cells in absence of CPT | DT40 Tdp1-/- hTDP1 cells, no CPT, ATP luminescence, 48 h | Potency, µM (doses to about 46.2 µM), for the others: top-dose activity change, negative = growth inhibition, hits mostly inhibitors | 420,000 tested, 15% active; also: % is scaled to controls: 0 for no effect and ±100 for the full control effect; nearly all actives have a fitted effect of over 55% in size
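Chicken DT40 Tdp1-/- cells stably complemented with human TDP1 were seeded at 400 cells/well with DMSO in place of 20 nM camptothecin. After compound pinning, cells grew at least 48 hr at 37 °C; viability read by CellTiter-Glo luminescence.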
ClpP mod: qHTS Assay for Activators of ClpP; purified B. subtilis ClpP, FRET peptide cleavage, 20 min; 340,000 tested, 1.9% active; Potency, µM (titrated, usually from 57.5 µM), without a hit: at the top dose activity change, negative = active; AID 651965, 2013; active = well fitted falling curve with a large enough effect; inconclusive = small, poorly fitted or top-dose-only effect; inactive = no such curve, though single readings can be large or run the other way; also: the source files actives as falling curves though it sought activators and does not explain the sign; nearly all actives have a fitted effect of over 65% in size
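Buffer: 100 mM Tris/HCl pH8, 100 mM KCl, 0.05% low protease BSA, 2.5% glycerol, 0.01% Tween-20. ClpP 10 microg/mL final; 20 min RT; delta FRET normalized to ADEP and DMSO controls.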
TDP1 inh: qHTS Assay for Inhibitors of Tyrosyl-DNA Phosphodiesterase (TDP1); AID 485290, 2010; Potency, µM (series often up to 130 µM), without a hit: at the highest dose activity change, negative = inhibition, hits mostly inhibitors; 350,000 tested, 0.28% active; recombinant TDP1, AlphaScreen DNA substrate cleavage; also: % is scaled to controls: 0 for no effect and ±100 for the full control effect; nearly all actives have a fitted effect of over 40% in size
Target sequence (Q9NUW8 whole entry, looked up): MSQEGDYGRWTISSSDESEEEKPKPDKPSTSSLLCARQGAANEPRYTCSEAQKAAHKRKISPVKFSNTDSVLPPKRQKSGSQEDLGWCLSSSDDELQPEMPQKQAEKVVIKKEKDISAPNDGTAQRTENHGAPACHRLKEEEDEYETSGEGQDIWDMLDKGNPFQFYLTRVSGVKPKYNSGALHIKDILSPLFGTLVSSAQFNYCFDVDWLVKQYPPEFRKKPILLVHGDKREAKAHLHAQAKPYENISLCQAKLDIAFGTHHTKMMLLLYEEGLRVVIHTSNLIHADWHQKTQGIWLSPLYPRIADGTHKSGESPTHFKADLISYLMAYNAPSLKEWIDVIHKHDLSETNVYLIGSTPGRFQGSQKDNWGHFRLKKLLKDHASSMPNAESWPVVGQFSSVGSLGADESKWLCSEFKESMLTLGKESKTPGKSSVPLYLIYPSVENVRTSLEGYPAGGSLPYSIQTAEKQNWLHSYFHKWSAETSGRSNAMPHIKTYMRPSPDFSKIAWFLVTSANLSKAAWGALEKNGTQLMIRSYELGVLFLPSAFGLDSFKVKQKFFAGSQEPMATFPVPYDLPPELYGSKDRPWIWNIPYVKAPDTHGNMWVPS
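E. coli-derived human Tdp1, 1 nM final. Cpd preinc 15 min RT; substrate 15 nM final, 5 min RT; AS bead mix 10 ug/ml final, 10 min RT. Signal loss = tyrosine-FITC cleavage. No-enzyme wells = max signal.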
The depositor's hits bear a star; ? = inconclusive; / = no result shown; ! = not active in a repeat; [ ] = another dose, or the depositor's remark. In the library only some 17% were active in any assay of this set; here they are far more common. Unless noted, calls follow the shape of the dose curve; as a rule, active = well fitted curve in the direction sought with a large enough effect; inconclusive = small, poorly fitted or top-dose-only effect, or another doubt; inactive = no such curve, though single readings can be large; an effect the other way counts as inactive or inconclusive. Potency is read from the fitted curve at half-maximal effect.

SMILES | TDP1 cell CPT | DT40 TDP1 no CPT | ClpP mod | TDP1 inh
Cc1nc2ccccc2n1CC(O)COCC1CC=CCC1 (centres undefined) | 15µM* | 10µM* | -2% | 7%
NC(=O)CSc1ncc2c(n1)-c1ccccc1N(Cc1cccc(F)c1)S2(=O)=O | ? | ? | ? | -3%
Nc1nn(-c2ccccc2)c(N)c1N=Nc1cccc(F)c1 | 1.6µM* | 2.6µM* | 0% | 10%
Cn1c(C(=O)NCCCN2CCN(c3ccc(F)cc3)CC2)cc2c(=O)n(C)c3ccccc3c21 | ? | ? | -13% | /
C[C@@H](NC(=O)/C(C#N)=C/c1ccc(O)c(O)c1)c1ccccc1 | 24µM* | 13µM*! | -1% | 17%[56.1 µM]
CCCC[n+]1c(/C=C/c2c(OC)cc(OC)cc2OC)ccc2ccccc21 | 0.32µM* | 0.089µM* | -3% | /
COc1ccc(NC(=O)N2CCCCCC2)cc1 | 15% | -3% | / | 5%
C/C(=N/NC(=O)c1ccoc1C)c1ccc(NC(=O)c2ccncc2)cc1 | -17% | ? | 2% | 10%
Nc1c(C(=O)N2CCCCC2)sc(=S)n1-c1ccccc1 | 21µM* | ? | -1% | 11%
CC1CCCC(C)N1c1ccc(S(=O)(=O)N2CCOCC2)cc1Cl (centres undefined) | ? | ? | / | 6%
Cc1cccc(COc2ccc(-c3cc(C(F)(F)F)n4nc(C)cc4n3)cc2)c1 | ? | ? | -10% | -5%
CC1(C)CC(=O)C=C(c2ccc(-c3ccc4[nH]ccc4c3)cc2)C1=O | ? | 26µM* | 0% | /
Cc1ccc(N=c2c([N+](=O)[O-])nn(-c3ccc4c(c3)OCCO4)n2O)cc1F | ? | ? | / | 3%
COc1cccc(Nc2ncc3nc(-c4ccc(F)cc4)c(=O)n(C[C@H]4CCCO4)c3n2)c1 | 7% | -8% | / | /
CC(C)C1NC2(C(=O)c3ccccc3C2=O)C2C(=O)N(c3ccc(F)cc3)C(=O)C12 (centres undefined) | 26µM* | 26µM* | 1% | 8%
O=c1[nH]c2cc3c(cc2cc1CN(CCc1ccccc1)Cc1nnnn1C1CCCC1)OCCO3 | / | / | / | 6%
CN1C(=O)Cc2cc(S(=O)(=O)CCC(=O)Nc3ccc(Cl)cc3)ccc21 | -27% | 2% | -5% | 3%
CC1CC[C@]2(CO)CC[C@]3(C)C(=CCC4[C@@]5(C)CCC(O)C(C)(C)C5CC[C@@]43C)C2C1C (some centres undefined) | 7% | 2% | / | 12%
O=C(CSc1ccccc1)Nc1nc2ccccc2[nH]1 | ? | 21µM* | 1% | 3%
CCCNC(=O)OC[C@@H]1O[C@H](CCO/N=C(\C)CCC(=O)OC[C@@H]2O[C@H](c3ccccc3)C=C[C@@H]2Oc2ccc(OC)cc2)C=C[C@@H]1Oc1ccc(OC)cc1 | / | / | / | 6%[21 µM]
Cn1c(=O)c2c(-c3ccccc3)n3c(c2n(C)c1=O)C(c1cccc([N+](=O)[O-])c1)Nc1ccccc1-3 (centres undefined) | 13µM* | ? | 0% | 9%
COc1ccc(CCNC(=O)Nc2nc(C(N)COCc3ccccc3)cs2)cc1OC (centres undefined) | ? | ? | -1% | /
CCN(CC)c1ccc(/C=C2\C=Cc3ccccc32)cc1 | ? | 18µM* | 2% | /
O=C(c1nnsc1S(=O)(=O)c1ccc(Cl)cc1)N1CCOCC1 | 2.3µM* | 2.9µM* | / | -1%
COC(=O)CSc1nc(N2CCCCC2)c2c(c1C#N)CCCC2 | ? | 23µM* | ? | 0%
SMILES | TDP1 cell CPT | DT40 TDP1 no CPT | ClpP mod | TDP1 inh
O=S(=O)(c1cccc2ccccc12)N1CCC2CC1c1cc(Cl)ccc12 (centres undefined) | ? | ? | -2% | /
Cc1c(C(=O)NCc2ccccc2Cl)sc2nc3n(c(=O)c12)CCCC3 | ? | 23µM* | -4% | 13%
Cc1ccccc1CSCC(=O)c1c(N)n(C)c(=O)n(C)c1=O | ? | ? | 1% | 5%
Cn1c(-c2ccc(Br)o2)nc2ccccc21 | 11µM* | 10µM* | -8% | 6%
CCOC(=O)C1(Cc2cccc(Cl)c2)CCCN(C(=O)c2cc(C)n(C)n2)C1 (centres undefined) | ? | ? | -1% | 3%
COc1ccccc1Cc1c(-c2ccc(OC)c(OC)c2)nc2ccc(Cl)cn12 | ? | ? | 6% | /
FC(F)(F)c1cc(-c2ccccc2)nc(NC2CCCC2)n1 | -16% | -18% | 32µM* | -9%
CC(C)Cn1c(=O)c(C(=O)Nc2ccncc2)c(O)c2ccccc21 | 2.9µM* | 4.1µM* | ? | /
Cc1[nH]ncc1-c1ccccc1Cl | 1% | -17% | 0% | 7%
CCCOc1ccc(F)cc1-c1cc(C(=O)Nc2ccc(OC)cc2OC)[nH]n1 | ? | 18µM* | -15% | /
Cc1cc2ncn(-c3ncnc4scc(-c5ccccc5)c34)c2cc1C | ? | 18µM* | -4% | 0%
COc1cc2c3c(c1OC)C(=O)CC3CCCC2 (centres undefined) | -2% | -16% | -28% | /
CCCCC1=CC2=C(c3ccco3)C(=O)C(C)(OC(=O)c3ccc(OC)cc3)C(=O)C2=CN1CC(C)C (centres undefined) | 3.3µM* | 5.2µM* | 0% | 11%[12.3 µM]
CC(=O)N1CCC(C(=O)N2CCN(S(=O)(=O)c3ccc(F)cc3)CC2)CC1 | 0% | 18µM* | 0% | 1%
O=C(CN1CCOCC1)NNc1c2ccccc2nc2ccccc12 | 9% | -29% | / | /
C=CCc1cccc(/C=N/NC(=O)CNc2ccccc2OC)c1O | ? | 21µM* | -1% | 5%
Cc1c([N+](=O)[O-])oc2c1C(=O)NCCC2 | ? | ? | 0% | /
CCCOc1ccc(C(=O)N(Cc2ccco2)Cc2ccco2)cc1 | ? | ? | 1% | 5%
COc1ccc2c(c1)NC(c1ccc(OCC(C)C)cc1)=NC(c1ccncc1)=N2 | ? | ? | 0% | 12%
Cc1nc(N2CCOCC2)c2cc(-c3ccccc3)sc2n1 | ? | 18µM* | 32µM* | 3%
Cc1ccc(C(=O)NN(C)c2nc3ccccc3nc2C(F)(F)F)cc1 | 4.6µM* | 3.7µM* | 1% | 0%
COCc1cc(CN2CCCC2)c(O)c2ncccc12 | 0.65µM* | 0.82µM* | 0% | 10%
CCCCC#Cc1ccccc1CC(=O)Nc1ccccc1 | ? | -73% | 2% | 50µM*
COc1ccc(NC(=O)C(=O)NCC(c2ccc3c(c2)OCO3)N2CCN(C)CC2)cc1 (centres undefined) | ? | ? | 0% | 2%
O=C(c1ccc(CS(=O)c2ccccc2Cl)o1)N1CCN(c2ccccn2)CC1 (centres undefined) | 3.7µM* | 2.1µM* | -6% | 5%
O=C(/C=C/c1ccco1)OCC(=O)c1ccc(OC(F)F)cc1 | -5% | 1% | 0% | -3%

From PubChem BioAssay
